# Results: PubChem BioAssay (NCI)
# About 83,000 compounds went through this panel and 20% of them were active in at least one assay; those are over-represented in the sample as a whole.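 Plates (96-well) were seeded with cells, treated with compound at one concentration, and incubated for 48 hours before percent growth was determined.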 Values without a mark were called inactive. Active and inactive are the calls of the source. How the source made its calls: active means growth percent below 10; inactive means the rest.
# Columns and labels:
# Test in all cases: NCI-60 one-dose screen, 48 h (100 = growth as untreated, 0 = no growth, -100 = all killed)
# Conditions in all cases: 10 µM unless noted
# [1] = tested on: SK-MEL-2 melanoma
# [2] = tested on: EKVX NSCLC
# [3] = tested on: SN12C renal
# [4] = tested on: UO-31 renal
# [5] = tested on: TK-10 renal
# [6] = tested on: ACHN renal
# [7] = tested on: CAKI-1 renal
# [8] = tested on: A498 renal
# [9] = tested on: CCRF-CEM leukemia
# [10] = tested on: MOLT-4 leukemia
Structure (SMILES),growth [1],growth [2],growth [3],growth [4],growth [5],growth [6],growth [7],growth [8],growth [9],growth [10]
N#CC1=C(N)Oc2c(ccc3ccccc23)C1c1ccccc1 (stereo not given),43.1%,41.9%,32.5%,39.3%,46.8%,31.2%,18.1%,33.7%,9.24% (active),14.6%
Nc1nc(N)c(-c2ccc(Cl)c(Cl)c2)c(CBr)n1,87.6%,85.3%,79.2%,88.7%,83.6%,68.4%,82.3%,89.9%,55.8%,61.3%
CC(=O)N1N=C(c2ccc(C(F)(F)F)c(F)c2)CC1c1[nH]c(C)c(C(=O)NCC(F)(F)F)c1C (stereo not given),106%,88.4%,50.1%,26%,68.5%,18.7%,58.7%,54.9%,90%,82.6%
N#CC(C#N)N=Nc1ccc(Br)cc1,82.1%,55.9%,21.3%,2.16% (active),36.5%,16.6%,6.33% (active),100%,9.65% (active),31.8%
Cn1ccnc1C(=O)/C=C/c1ccc(C(=O)Nc2ccccc2O)cc1,78%,56.5%,12.6%,33.3%,107%,10.5%,26.8%,55.7%,-9.45% (active),17%
O=C1C(=O)N(Cc2ccc(-c3ccccc3)cc2)c2ccc(OC(F)(F)F)cc21,69.7%,94.3%,21.2%,45.5%,63.9%,41.7%,31.7%,84.8%,9.7% (active),30%
CN(C)c1ccc(C(=O)OCCCCCCl)cc1,94.7%,96.9%,96%,77.8%,96.5%,102%,89.1%,83.9%,122%,86.1%
Cc1csc(Nc2nc(-c3ccccn3)nc(C(Cl)(Cl)Cl)n2)n1,95.8%,95.1%,97.9%,84.3%,94.8%,79.7%,82.2%,90.7%,59.2%,67.9%
O=[N+]([O-])c1cccc(-c2nc3cc4nc5ccccc5[nH]c4cc3n2)c1,93.4%,99.7%,108%,84.4%,105%,103%,104%,92.1%,111%,92.9%
Cn1c(=O)cc2c3c(c(NCCCO)ccc31)C(=O)c1ccccc1-2,73.9%,73.2%,46.8%,13.1%,29.1%,25.3%,44.7%,64.2%,48.3%,19.2%
N#CC1=C(c2ccccc2)Nc2c(c(-c3ccc(Cl)cc3)nn2-c2ccccc2)C12C(=O)Nc1ccc(Cl)cc12 (stereo not given),94.8%,61.6%,84.9%,47.8%,73.7%,80.6%,44.5%,69%,61.4%,52.5%
CN(C)CCNC(=O)c1cc2c3cc(Cl)ccc3[nH]c2c2ncccc12,47.9%,22.1%,10.2%,6.68% (active),42.8%,10.2%,23.8%,26.7%,-13.2% (active),-12.4% (active)
C=C(CBr)[C@@H]1CC[C@]2(C(=O)O)CC[C@]3(C)[C@H](CC[C@@H]4[C@@]5(C)CCC(=O)C(C)(C)[C@@H]5CC[C@]43C)[C@@H]12,79.7%,86.5%,72.5%,56.2%,112%,81.4%,82%,110%,50.3%,54.4%
Cc1nc2sc(C(=O)Nc3cccc4ccccc34)c(N)c2cc1C(O)c1ccccc1 (stereo not given),25.3%,39.4%,12.7%,33.4%,52.6%,24.4%,29.5%,-13.7% (active),6.95% (active),6.27% (active)
CN(C)c1ccc(-c2c(C#N)c(N)nn2C(=O)c2ccc(NC(=O)c3ccccn3)cc2)cc1,105%,91.6%,101%,80.7%,110%,87.2%,77.3%,96.6%,51.5%,99.5%
Clc1cccc(Nc2ncnc3ccc(-c4cnc5[nH]ccc5c4)cc23)c1,81.3%,10%,77.3%,54.9%,14.4%,47.1%,49%,23.1%,66.7%,50.1%
C=C1CC[C@@H]2[C@](C)(COC(C)=O)[C@H](OC(C)=O)CC[C@@]2(C)[C@@H]1CC(Nc1ccc(S(=O)(=O)Nc2ncccn2)cc1)C1=CCOC1=O (stereo not given in full),41.9%,68.3%,7.64% (active),-17.9% (active),35.1%,-56.1% (active),50.2%,79%,-26.3% (active),-8.69% (active)
COc1ccc(-c2noc(C(=O)O)c2-c2cc(OC)c(OC)c(OC)c2)cc1,13.8%,44.1%,38.4%,38.8%,46.4%,34.7%,22.6%,31.6%,7.85% (active),25.7%
CNC(=O)c1ccccc1Oc1nc(Nc2cc(OC)c(OC)c(OC)c2)ncc1Br,1.29% (active),55.3%,75.8%,33%,50.5%,67.1%,37%,-18.3% (active),59.5%,68.6%
N#CC1=C(N)Oc2c(c(=O)[nH]c3ccc(Cl)cc23)C12C(=O)c1ccccc1C2=O,115%,95.2%,94.8%,70.2%,129%,95.1%,80.5%,88%,107%,116%
N#Cc1nc(-c2ccc(Cl)cc2)oc1S(=O)(=O)N1CCN(c2ccc(F)cc2)CC1,87.9%,111%,92.2%,81.3%,100%,102%,107%,78.6%,3.82% (active),3.45% (active)
COc1ccc(C2CC(c3ccc(Nc4nc(Nc5ccccc5)nc(Nc5ccccc5)n4)cc3)=NN2C(C)=O)cc1 (stereo not given),68.5%,132%,95.7%,78.3%,104%,100%,105%,95.5%,88.6%,71.2%
N#Cc1ccc(O)c(C2=NCC(c3cccc(Oc4ccccc4)c3)O2)c1 (stereo not given),7.46% (active),24%,33.3%,-6.42% (active),3.38% (active),17.5%,6.87% (active),50.9%,14.4%,-0.248% (active)
COC(=O)c1nc(-c2ccc(C)cc2)oc1S(=O)(=O)c1cccc(OC)c1,95.9%,100%,85%,90.3%,64.8%,42.8%,69.5%,102%,-9.09% (active),-7.44% (active)
Clc1cc(Cl)c(Cl)c(-c2nnc(SCc3ccncc3Br)o2)c1,91.8%,84.5%,92.3%,67.4%,117%,94.4%,65.8%,94.8%,77.1%,75.1%
COc1ccc(C(=O)c2cc3c(N)c(C(=O)Nc4ccc(C)cc4)sc3nc2C)cc1,56.1%,40.8%,37.2%,41.2%,61.3%,46.8%,28%,14%,15.7%,20.5%
Nc1nc2ccccc2c2c(=O)c3cccc(Cl)c3sc12,108%,83.8%,82.4%,75.4%,83.6%,86.8%,79%,122%,96.3%,104%
